Here are results for 39 compounds from PubChem BioAssay (NCATS).

Results filed as inconclusive are left out. A call without a number means that no potency is given here. Active and inactive are the calls of the source. Unless noted, calls follow the shape of the dose curve; as a rule, active = well fitted curve in the direction sought with a large enough effect; inconclusive = small, poorly fitted or top-dose-only effect, or another doubt; inactive = no such curve, though single readings can be large; an effect the other way counts as inactive or inconclusive.

Sequence of Glutathione peroxidase 1 (Homo sapiens) (P07203 whole entry, looked up): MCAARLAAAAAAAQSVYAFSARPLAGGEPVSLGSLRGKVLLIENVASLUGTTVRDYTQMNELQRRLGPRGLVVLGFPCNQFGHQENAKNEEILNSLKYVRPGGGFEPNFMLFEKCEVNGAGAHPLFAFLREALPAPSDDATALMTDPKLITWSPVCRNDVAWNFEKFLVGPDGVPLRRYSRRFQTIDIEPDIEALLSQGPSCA

The target of one experiment is Catechol O-methyltransferase (Homo sapiens) (UniProt P21964). Kind of experiment: Confirmatory Screen for Target Class Profiling of Small Molecule Inhibitors of Methyltransferases (AID 1745852; calls by dose curve; also: potency is read from the fitted curve at half-maximal effect). The conditions noted are these: MTase-Glo luminescence, SAH detection, recombinant enzyme; measured here: COMT max response; stronger effect = lower value.
Sequence of Catechol O-methyltransferase (Homo sapiens) (P21964 whole entry, looked up): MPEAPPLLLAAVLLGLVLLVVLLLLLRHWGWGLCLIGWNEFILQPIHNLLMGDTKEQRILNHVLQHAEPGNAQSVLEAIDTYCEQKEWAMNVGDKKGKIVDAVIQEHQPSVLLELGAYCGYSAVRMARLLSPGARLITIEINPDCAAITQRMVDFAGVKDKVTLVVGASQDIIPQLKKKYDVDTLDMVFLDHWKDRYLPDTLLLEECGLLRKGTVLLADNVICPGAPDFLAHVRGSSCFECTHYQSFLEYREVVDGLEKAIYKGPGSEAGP
In the case of `CCCCCOc1cc2c(cc1-c1cc(/C=C/C(=O)O)ccc1O)C(C)(C)CCC2(C)C`, the activity is -5.76%.

Consider `CNc1ccc2oc(C[C@H]3O[C@@]4(CC[C@H]3C)O[C@H]([C@H](C)C(=O)c3ccc[nH]3)[C@H](C)C[C@H]4C)nc2c1C(=O)O`, for which the activity was -3.19%.

Turning to `CC(N)c1cccc(Cl)c1Cl` (configuration not stated), the activity came out at 3.38%.

Take `Cc1sc2ccccc2c1CC1=NCCN1`: the activity turned out to be 6.03%.

The target of another experiment is Guanidinoacetate N-methyltransferase (Homo sapiens) (UniProt Q14353). The description is as above. The conditions noted are these: MTase-Glo luminescence, SAH detection, recombinant enzyme; activity change, negative = inhibition: at 57.3 µM (top of the series) unless noted.
As for `CCCCCOc1cc2c(cc1-c1cc(/C=C/C(=O)O)ccc1O)C(C)(C)CCC2(C)C`, the activity change, negative = inhibition was -6.96%.

Take `CNc1ccc2oc(C[C@H]3O[C@@]4(CC[C@H]3C)O[C@H]([C@H](C)C(=O)c3ccc[nH]3)[C@H](C)C[C@H]4C)nc2c1C(=O)O`: the Potency was 34.3 µM (active).

Take `CC(N)c1cccc(Cl)c1Cl` (configuration not stated): the activity change, negative = inhibition is 5.58%.

With `Cc1sc2ccccc2c1CC1=NCCN1`, the activity change, negative = inhibition came out at 4.23%.

For a further experiment, the target named is Nicotinamide N-methyltransferase (Homo sapiens) (UniProt P40261). The description is as above. The conditions noted are these: MTase-Glo luminescence, SAH detection, recombinant enzyme; measured here: NNMT max response; stronger effect = lower value.
Sequence of Nicotinamide N-methyltransferase (Homo sapiens) (P40261 whole entry, looked up): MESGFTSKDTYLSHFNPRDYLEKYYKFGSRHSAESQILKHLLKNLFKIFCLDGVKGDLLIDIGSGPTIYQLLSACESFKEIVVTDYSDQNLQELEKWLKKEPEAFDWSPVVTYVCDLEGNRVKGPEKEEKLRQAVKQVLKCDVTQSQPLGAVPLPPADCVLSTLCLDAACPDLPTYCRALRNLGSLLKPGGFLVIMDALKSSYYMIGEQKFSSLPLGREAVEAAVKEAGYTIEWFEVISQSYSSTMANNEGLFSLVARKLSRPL
Consider `CCCCCOc1cc2c(cc1-c1cc(/C=C/C(=O)O)ccc1O)C(C)(C)CCC2(C)C`, for which the activity was -28.2%.

For the compound `CNc1ccc2oc(C[C@H]3O[C@@]4(CC[C@H]3C)O[C@H]([C@H](C)C(=O)c3ccc[nH]3)[C@H](C)C[C@H]4C)nc2c1C(=O)O`, the activity was -35.2%.

On to `CC(N)c1cccc(Cl)c1Cl` (configuration not stated), for which the activity was -1.94%.

Turning to `Cc1sc2ccccc2c1CC1=NCCN1`, the activity was -6.99%.

The target in the next experiment is Phenylethanolamine N-methyltransferase (Homo sapiens) (UniProt P11086). The experiment is described as above. To be noted: MTase-Glo luminescence, SAH detection, recombinant enzyme; measured here: PNMT max response; stronger effect = lower value.
Sequence of Phenylethanolamine N-methyltransferase (Homo sapiens) (P11086 whole entry, looked up): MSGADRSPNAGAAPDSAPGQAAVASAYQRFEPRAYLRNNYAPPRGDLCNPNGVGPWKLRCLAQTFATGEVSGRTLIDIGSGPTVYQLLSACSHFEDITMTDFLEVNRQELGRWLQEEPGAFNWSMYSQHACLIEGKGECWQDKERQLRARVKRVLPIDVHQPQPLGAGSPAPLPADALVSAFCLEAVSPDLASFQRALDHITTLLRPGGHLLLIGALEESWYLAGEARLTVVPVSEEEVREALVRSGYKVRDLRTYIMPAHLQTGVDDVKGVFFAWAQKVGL
As to `CCCCCOc1cc2c(cc1-c1cc(/C=C/C(=O)O)ccc1O)C(C)(C)CCC2(C)C`, the activity stood at 0.0952%.

Consider `CNc1ccc2oc(C[C@H]3O[C@@]4(CC[C@H]3C)O[C@H]([C@H](C)C(=O)c3ccc[nH]3)[C@H](C)C[C@H]4C)nc2c1C(=O)O`, for which the activity was -4.07%.

`CC(N)c1cccc(Cl)c1Cl` (configuration not stated): the activity is -98.4%.

For `Cc1sc2ccccc2c1CC1=NCCN1`, the activity was -30.1%.

Test system in another experiment: not listed separately
Kind of experiment: HepG2 viability counterscreen (readout 2: ATP content) against the NCATS DSHEA and TCM libraries (AID 1794840).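 Also: HepG2 cells exposed to substances for about 24 h.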 The conditions noted are these: ATP content luminescence; series mostly up to 27.3 µM. The method in brief:
(§1)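 After HepG2 cells attach for ~4 h, substances are added and incubated ~24 h at 37C, 5% CO2. GF-AFC fluorescence then CellTiter-Glo luminescence give protease and ATP readouts.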
On the technique in general: A counterscreen serves to expose hits that act by an unwanted route or on another target.
Regarding `O=C/C=C/c1ccccc1`, the outcome is “inactive”.

Take `O=Cc1ccco1`: the outcome was “inactive”.

As for `CNC(C)C(O)c1ccc(O)cc1` (configuration not stated), the outcome is “inactive”.

Test system in another experiment: not listed separately
Kind of experiment: HepG2 viability counterscreen (readout 1: protease activity) against the NCATS DSHEA and TCM libraries (AID 1794841).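 Also: cells exposed to compounds for about 24 h before the protease read.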 To be noted: qHTS concentration series; series mostly up to 27.3 µM. The method in brief:
as §1
Regarding `O=C/C=C/c1ccccc1`, the outcome is “inactive”.

Regarding `O=Cc1ccco1`, the outcome was “inactive”.

In the case of `CNC(C)C(O)c1ccc(O)cc1` (configuration not stated), the outcome was “inactive”.

For a further experiment, the target named is Metallo-beta-lactamase type 2 (Klebsiella pneumoniae) (UniProt C7C422). Briefly: qHTS to identify inhibitors of the New Delhi Metallo-beta-lactamase (NDM): assay validation screen against the NCATS LOPAC Collection (AID 1794843). Also: potency is read from the fitted curve at half-maximal effect.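 As to activity change, negative = inhibition: nitrocefin turnover by NDM-1 measured as 485 nm absorbance at plateau.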 The conditions noted are these: NDM-1 enzyme, nitrocefin hydrolysis, absorbance 485 nm; series mostly up to 38.4 µM. Summed up: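 Nitrocefin hydrolysis (50 uM substrate stock) by NDM-1, 2 nM final, was followed by 485 nm absorbance after compound preincubation; buffer was 50 mM HEPES pH 7.0, 1 uM ZnSO4, 0.01% Tween20.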
Sequence of Metallo-beta-lactamase type 2 (Klebsiella pneumoniae) (C7C422 whole entry, looked up): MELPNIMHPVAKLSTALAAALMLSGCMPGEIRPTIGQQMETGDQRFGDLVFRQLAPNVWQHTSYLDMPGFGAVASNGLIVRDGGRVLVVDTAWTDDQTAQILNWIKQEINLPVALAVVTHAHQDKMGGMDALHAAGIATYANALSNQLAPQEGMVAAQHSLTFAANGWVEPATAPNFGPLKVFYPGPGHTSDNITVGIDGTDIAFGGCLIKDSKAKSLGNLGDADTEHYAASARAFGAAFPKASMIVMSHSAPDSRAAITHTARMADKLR
In the case of `NCCCP(=O)(O)O`, the Potency entry is “inactive”.

For `OCc1cnc[nH]1`, the Potency entry is “inactive”.

In the case of `N[C@@]1(C(=O)O)CC[C@@H](C(=O)O)C1`, the Potency result was “inactive”.

As for `CO[C@H]1CC=C2CCN3CCC4=C(CC(=O)OC4)[C@]23C1`, the Potency entry is “inactive”.

On to `CN1C2CCC1CC(OC(c1ccccc1)c1ccccc1N)C2` (configuration not stated), for which the Potency entry was “inactive”.

For `CC(C)(C)c1o[nH]c(=O)c1CC(N)C(=O)O` (configuration not stated), the Potency entry was “inactive”.

As to `CN1CCC(c2c[nH]c3ccc(O)cc23)CC1`, the Potency entry was “inactive”.

In the case of `CC(C)NP(=O)(NC(C)C)OP(=O)(NC(C)C)NC(C)C`, the Potency entry is “inactive”.

On to `CCNC(=O)[C@H]1O[C@@H](n2cnc3c(N)ncnc32)[C@H](O)[C@@H]1O`, for which the Potency result was “inactive”.

For `Clc1cc(I)cc(Cl)c1NC1=NCCN1`, the Potency result was “inactive”.

Consider `C[C@H](Cc1ccc2c(c1)OC(C(=O)O)(C(=O)O)O2)NC[C@H](O)c1cccc(Cl)c1`, for which the Potency result is “inactive”.

For `CC(C)(C)OC(=O)NC1[C@H]2CNC[C@@H]12` (some centres not stated), the Potency result was “inactive”.

Regarding `NC(CCCCCP(=O)(O)O)C(=O)O` (configuration not stated), the Potency result was “inactive”.

With `c1ccc2c(N3CCNCC3)cccc2c1`, the Potency entry is “inactive”.

For the compound `Cc1c2ccncc2c(C)c2c1[nH]c1ccccc12`, the Potency entry is “inactive”.

Take `NC(N)=Nc1ccc2[nH]c3c(c2c1)C[C@@]1(O)[C@H]2Cc4ccc(O)c5c4[C@@]1(CCN2CC1CC1)[C@H]3O5`: the Potency result is “inactive”.

Regarding `NCCc1ccc(S(=O)(=O)F)cc1`, the Potency entry was “inactive”.

Regarding `N[C@@H](Cn1oc(=O)[nH]c1=O)C(=O)O`, the Potency result was “inactive”.

On to `CCCN(CCC)[C@@H]1CCc2cccc(O)c2C1`, for which the Potency result was “inactive”.

With `C[N+]1(C)CCN(c2ccccc2)CC1`, the Potency result was “inactive”.

For the compound `CCCn1c(=O)c2[nH]c(C3CCCC3)nc2n(CCCOC(=O)c2ccc(S(=O)(=O)F)cc2)c1=O`, the Potency result is “inactive”.

Regarding `Oc1ccc2c3c1O[C@H]1c4[nH]c5ccccc5c4C[C@@]4(O)C(C2)N(CC2CC2)CCC314` (some centres not stated), the Potency result was “inactive”.

Regarding `C[N+](C)(C)CC#CCN1CCCC1=O`, the Potency result was “inactive”.

As to `CCN1C[C@@]2(COC)C3[C@@H](OC)C4[C@@H]1C3([C@@H]1C[C@]3(O)[C@H](OC(=O)c5ccccc5)[C@@H]1[C@]4(OC(C)=O)[C@@H](O)[C@@H]3OC)[C@H](OC)C[C@H]2O`, the Potency entry was “inactive”.

Consider `[Cl-].[Cl][Pt].[NH2-].[NH2-].c1ccncc1`, for which the Potency is 3.98 µM (active).

Regarding `CCCCCCCCCCCCCC(=O)O[C@@H]1[C@@H](C)[C@@]2(O)[C@@H](C=C(CO)C[C@@]3(O)C(=O)C(C)=C[C@@H]23)C2C(C)(C)[C@@]21OC(C)=O` (some centres not stated), the Potency entry was “inactive”.

Take `C[N+](C)(C)CCOC(=O)CBr`: the Potency result was “inactive”.

For the compound `CC1(C(=O)O)C2CCC(O2)C1(C)C(=O)O` (configuration not stated), the Potency result was “inactive”.

With `Clc1ccc(N2CC3CCC(C2)N3)nn1`, the Potency result is “inactive”.

On to `CN1CC[C@@]2(C)c3cc(OC(=O)Nc4ccccc4)ccc3N(C)[C@@H]12`, for which the Potency entry was “inactive”.

Turning to `CCCN(CCC)[C@H]1CCc2c(F)ccc(O)c2C1`, the Potency entry was “inactive”.

For `O=[N+]([O-])/C=C/c1ccc2c(c1)OCO2`, the Potency entry was “inactive”.

As for `CC(N)c1cccc(Cl)c1Cl` (configuration not stated), the Potency entry is “inactive”.

The target in a further experiment is Glutathione peroxidase 1 (Homo sapiens) (UniProt P07203). Briefly: Primary qHTS Assay for Inhibitors of Recombinant Selenoprotein Glutathione Peroxidase 1 (GPX1) (AID 1845191). Also: nearly all actives have a fitted effect of over 65% in size. The conditions noted are these: recombinant GPX1, GR-coupled NADPH fluorescence, 15 min; series mostly up to 48.8 µM. Summed up:
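GR-coupled assay: compounds preincubated 30 min at room temperature with GPX1, then reaction started with CHP; final 10 nM GPX1, 1 mM GSH, 0.5 mM CHP, 0.5 mM NADPH, 100 nM GR, 0.01% BSA, pH 7.5 Tris buffer. NADPH fluorescence (340/450 nm) read at 0 and 15 min.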
Turning to `NCCCP(=O)(O)O`, the Potency result was “inactive”.

Consider `OCc1cnc[nH]1`, for which the Potency result was “inactive”.

For the compound `N[C@@]1(C(=O)O)CC[C@@H](C(=O)O)C1`, the Potency entry was “inactive”.

As for `CO[C@H]1CC=C2CCN3CCC4=C(CC(=O)OC4)[C@]23C1`, the Potency entry is “inactive”.

Take `CN1C2CCC1CC(OC(c1ccccc1)c1ccccc1N)C2` (configuration not stated): the Potency result is “inactive”.

For the compound `CC(C)(C)c1o[nH]c(=O)c1CC(N)C(=O)O` (configuration not stated), the Potency result is “inactive”.

Turning to `CN1CCC(c2c[nH]c3ccc(O)cc23)CC1`, the Potency entry is “inactive”.

For the compound `CC(C)NP(=O)(NC(C)C)OP(=O)(NC(C)C)NC(C)C`, the Potency result was “inactive”.

Consider `CCNC(=O)[C@H]1O[C@@H](n2cnc3c(N)ncnc32)[C@H](O)[C@@H]1O`, for which the Potency entry is “inactive”.

Take `CCCCCOc1cc2c(cc1-c1cc(/C=C/C(=O)O)ccc1O)C(C)(C)CCC2(C)C`: the Potency result is “inactive”.

As for `Clc1cc(I)cc(Cl)c1NC1=NCCN1`, the Potency entry was “inactive”.

With `C[C@H](Cc1ccc2c(c1)OC(C(=O)O)(C(=O)O)O2)NC[C@H](O)c1cccc(Cl)c1`, the Potency entry is “inactive”.

`CC(C)(C)OC(=O)NC1[C@H]2CNC[C@@H]12` (some centres not stated): the Potency result was “inactive”.

With `NC(CCCCCP(=O)(O)O)C(=O)O` (configuration not stated), the Potency result was “inactive”.

In the case of `c1ccc2c(N3CCNCC3)cccc2c1`, the Potency entry was “inactive”.

For `O=C/C=C/c1ccccc1`, the Potency entry was “inactive”.

With `Cc1c2ccncc2c(C)c2c1[nH]c1ccccc12`, the Potency entry is “inactive”.

As to `NC(N)=Nc1ccc2[nH]c3c(c2c1)C[C@@]1(O)[C@H]2Cc4ccc(O)c5c4[C@@]1(CCN2CC1CC1)[C@H]3O5`, the Potency result was “inactive”.

Regarding `NCCc1ccc(S(=O)(=O)F)cc1`, the Potency entry is “inactive”.

With `N[C@@H](Cn1oc(=O)[nH]c1=O)C(=O)O`, the Potency entry is “inactive”.

Turning to `CCCN(CCC)[C@@H]1CCc2cccc(O)c2C1`, the Potency result is “inactive”.

For `C[N+]1(C)CCN(c2ccccc2)CC1`, the Potency result was “inactive”.

In the case of `CCCn1c(=O)c2[nH]c(C3CCCC3)nc2n(CCCOC(=O)c2ccc(S(=O)(=O)F)cc2)c1=O`, the Potency result is “inactive”.

Regarding `Oc1ccc2c3c1O[C@H]1c4[nH]c5ccccc5c4C[C@@]4(O)C(C2)N(CC2CC2)CCC314` (some centres not stated), the Potency result is “inactive”.

With `C[N+](C)(C)CC#CCN1CCCC1=O`, the Potency entry is “inactive”.

Turning to `CCN1C[C@@]2(COC)C3[C@@H](OC)C4[C@@H]1C3([C@@H]1C[C@]3(O)[C@H](OC(=O)c5ccccc5)[C@@H]1[C@]4(OC(C)=O)[C@@H](O)[C@@H]3OC)[C@H](OC)C[C@H]2O`, the Potency result was “inactive”.

Regarding `[Cl-].[Cl][Pt].[NH2-].[NH2-].c1ccncc1`, the Potency result is “inactive”.

Regarding `CCCCCCCCCCCCCC(=O)O[C@@H]1[C@@H](C)[C@@]2(O)[C@@H](C=C(CO)C[C@@]3(O)C(=O)C(C)=C[C@@H]23)C2C(C)(C)[C@@]21OC(C)=O` (some centres not stated), the Potency result was “inactive”.

For the compound `C[N+](C)(C)CCOC(=O)CBr`, the Potency result is “inactive”.

`CC1(C(=O)O)C2CCC(O2)C1(C)C(=O)O` (configuration not stated): the Potency result was “inactive”.

On to `Clc1ccc(N2CC3CCC(C2)N3)nn1`, for which the Potency entry is “inactive”.

As to `CN1CC[C@@]2(C)c3cc(OC(=O)Nc4ccccc4)ccc3N(C)[C@@H]12`, the Potency entry is “inactive”.

`CCCN(CCC)[C@H]1CCc2c(F)ccc(O)c2C1`: the Potency result was “inactive”.

As for `O=[N+]([O-])/C=C/c1ccc2c(c1)OCO2`, the Potency entry was “inactive”.

As to `CNc1ccc2oc(C[C@H]3O[C@@]4(CC[C@H]3C)O[C@H]([C@H](C)C(=O)c3ccc[nH]3)[C@H](C)C[C@H]4C)nc2c1C(=O)O`, the Potency result was “inactive”.

As to `CC(N)c1cccc(Cl)c1Cl` (configuration not stated), the Potency entry was “inactive”.

As to `Cc1sc2ccccc2c1CC1=NCCN1`, the Potency entry is “inactive”.
